Data on 40 compounds can be found in PubChem BioAssay (NCATS).

Each structure is given as a SMILES string. Results filed as inconclusive are left out. A number with no mark means an inactive call. The source made the active and inactive calls. Calls follow the shape of the dose curve; as a rule, active = well fitted cell-killing curve with a large enough effect; inconclusive = small, poorly fitted or top-dose-only effect, or effect the other way; inactive = no such curve, though single readings can be large or run the other way.
Potency is read from the fitted curve at half-maximal effect.

A short description of the test: Quantitative highthroughput screen to assess conditional lethalithy of SEM cells grown in RPMI1640 with unreated serum (RPMI+s) (AID 1963883). Also: nearly all actives have a fitted effect of over 35% in size. The following applies: SEM B-ALL cells, CellTiter-Glo viability, 48 h; series mostly up to 45.8 µM; viability: at the top concentration. The text has this: Assay Provider: Jason Cantor Ph.D.
Department of Biochemistry
University of Wisconsin-Madison, Madison, WI, USA
Chemical screening studies have identified drug sensitivities across hundreds of cancer cell lines but most putative therapeutics fail to translate. Discovery and development of drug candidates in models that more accurately reflect nutrient levels in human blood is a major challenge. Here we performed high-throughput screens in conventional versus Human Plasma-Like Medium (HPLM) to identify compounds that were "missed" when screening using the artificial culture condition. Sets of conditional anticancer compounds spanned phases of clinical development and included non-oncology drugs were assessed. […] We also traced conditional phenotypes for several chemotherapeutics to availability of HPLM-specific metabolites and confirmed others for compounds whose reported targets are encoded by nonessential genes. Our findings establish generalizable strategies for exploiting conditional lethality in HPLM to reveal therapeutic candidates and mechanisms of action in cancer cells.
Described herein are the results of each viability screens against three cell lines: NOMO1 (an acute myeloid leukemia cell line); P12-Ichikawa (a T-cell acute lymphoblastic leukemia); and SEM (a B-cell ALL). Each assay was screened using 3 different cell culture media: homemade human plasma-Like medium with 10% dialyzed fetal bovine serum (HPLM+ds); RPMI1640 with 10% untreated FBS and 5mM glucose (RPMI+s); and RPMI1640 with 10% dialyzed fetal bovine serum and 5 mM glucose (RPMI+ds).
PROTOCOL TABLE (as described by Inglese J, Shamu CE and Guy RK. 2007)
SEQUENCE No. (e.g., 1, 2, 3, etc.); […] (e.g., Cells, Incubation, Reagent, etc.); VALUE and DESCRIPTION.
1; Cells; 5 uL; white, solid bottom 1536-well Greiner assay plate.
2; Compounds; 23 nL; Kalypsis pin tool (Wako USA) equipped with a 1536-well pin head to transfer to the assay plates.
3; Incubation; 48 hours; 37C incubation.
4; Reagent; 3 uL; CellTiter Glo (Promega).
5; Incubation; 5 min, room temperature
6; Detection; Luminescence, Viewlux PerkinElmer.
NOTES (numbers refer to Sequence numbers above)
1. Briefly, 5 ul of cell reagent was dispensed using a Multidrop Combi Dispenser. The NOMO1 and SEM cells were plated at 500 cells/well and the P12-Ichikawa line at 1000 cells/well.
2. After seeding the cells, 23 nL of MIPE 4.1 library compounds (in DMSO) were added to each plate using a Kalypsys 1536 Pintool dispenser. Bortezomib at final concentration of […] and DMSO were added to each plate as positive and negative controls respectively. For each screen, MIPE 4.1 compounds were added over an eleven-point concentration range […] in 3-fold dilutions.
3. Each plate was covered with a stainless steel gasketed lid to prevent evaporation and incubated for 48 hour at 37C, 95% relative humidity, and 5% CO2.
4-5. Three microliter CellTilter-GloTM luminescent substrate mix (Promega) reagent was added to the assay plate and incubated at room temperature for 5 min.
6. The luminescence signal was measured using a ViewLux (PerkinElmer) multiplate reader with a 2 second exposure time per plate. Data for each compound were normalized as percent viability such that measurements for DMSO and the empty well controls in each plate were defined as 100% and 0%, respectively.
Background: Cellular ATP, detected with luciferase, serves as a proxy for viable cell number.
Broadly, the viability is a read-out of living cells in per cent, often relative to untreated cells. `Fc1ccc(Cl)cc1-c1nc(Nc2ccncc2)c2nccnc2n1`: the “viability” value is 108%.

Consider `CC(C)N(CCCNC(=O)Nc1ccc(C(C)(C)C)cc1)C[C@H]1O[C@@H](n2cc(Br)c3c(N)ncnc32)[C@H](O)[C@H]1O`, for which the Potency was 20900 nM (active).

`CC(C)(O)CCc1ccc(OCc2cc(-c3cccc(OC(F)F)c3)c3ncccc3c2)cc1`: the “viability” value was 103%.

For `C[C@H]1Oc2cc(cnc2N)-c2c(nn(C)c2C#N)CN(C)C(=O)c2ccc(F)cc21`, the “viability” value was 57.4%.

For the compound `Cc1ccc(C)c(OCCCC(C)(C)C(=O)O)c1`, the “viability” value is 95.8%.

Take `C=CCn1c(=O)c2cnc(Nc3ccc(N4CCN(C)CC4)cc3)nc2n1-c1cccc(C(C)(C)O)n1`: the Potency is 418 nM (active).

For `CC(C)(Sc1ccc(CCN(CCCCC2CCCCC2)C(=O)NC2CCCCC2)cc1)C(=O)O`, the “viability” value was 73.7%.

As to `COc1cccc(OC)c1-c1cc(C(=O)NC2(C(=O)O)C3CC4CC(C3)CC2C4)nn1-c1ccnc2cc(Cl)ccc12` (stereo not given), the “viability” value was 87.7%.

On to `Fc1ccc(CNc2ncnc3ccc(F)cc23)cc1`, for which the “viability” value is 105%.

As for `CC(C)OC(=O)C(C)(C)Oc1ccc(C(=O)c2ccc(Cl)cc2)cc1`, the Potency is 10500 nM (active).

Turning to `Cc1ccc(C(=O)Nc2ccc(S(=O)(=O)O)c3cc(S(=O)(=O)O)cc(S(=O)(=O)O)c23)cc1NC(=O)c1cccc(NC(=O)Nc2cccc(C(=O)Nc3cc(C(=O)Nc4ccc(S(=O)(=O)O)c5cc(S(=O)(=O)O)cc(S(=O)(=O)O)c45)ccc3C)c2)c1`, the Potency is 4690 nM (active).

Consider `Nc1nc(N)c2nc(CNc3ccc(C(=O)NC(CCC(=O)O)C(=O)O)cc3)cnc2n1` (stereo not given), for which the Potency was 41.8 nM (active).

Take `COc1ccccc1OCCNCC(O)COc1cccc2[nH]c3ccccc3c12` (stereo not given): the “viability” value was 82.2%.

Turning to `CN1C(C(=O)Nc2ccccn2)=C(O)c2sc(Cl)cc2S1(=O)=O`, the “viability” value is 88.5%.

As to `O=C(CS(=O)Cc1ccco1)NCC=CCOc1cc(CN2CCCCC2)ccn1` (stereo not given), the “viability” value was 106%.

For `CC[C@H](CC[C@@H](C)[C@H]1CC[C@H]2[C@@H]3CC=C4C[C@@H](O)CC[C@]4(C)[C@@H]3CC[C@]12C)C(C)C`, the “viability” value was 92.5%.

With `Cc1cc2c(s1)Nc1ccccc1N=C2N1CCN(C)CC1`, the “viability” value is 87.5%.

Consider `CC(C)[C@@H](CS(=O)(=O)C(C)C)N1C(=O)[C@@](C)(CC(=O)O)C[C@H](c2cccc(Cl)c2)[C@H]1c1ccc(Cl)cc1`, for which the Potency is 295 nM (active).

As to `NC(=O)c1ccc(-c2nc(-c3ccc4c(c3)OCCO4)c(-c3ccccn3)[nH]2)cc1`, the “viability” value was 109%.

With `CC(C)c1ccc2oc3nc(N)c(C(=O)O)cc3c(=O)c2c1`, the “viability” value is 97.1%.

On to `O=C1C(Cl)=C(NCCN2CCOCC2)C(=O)c2ncccc21`, for which the Potency was 4690 nM (active).

`CN(CC(=O)N(Cc1ccc(C2CCCCC2)cc1)c1ccc(C(=O)O)c(O)c1)S(=O)(=O)c1c(F)c(F)c(F)c(F)c1F`: the Potency was 16600 nM (active).

On to `CCCCN1CCC(CNC(=O)c2c3n(c4ccccc24)CCCO3)CC1`, for which the “viability” value is 72.4%.

As to `COc1cc(OC)c(C(=O)CCCN2CCCC2)c(OC)c1`, the “viability” value is 104%.

With `COc1ccc2c(c1)c(CC(=O)O)c(C)n2C(=O)c1ccc(Cl)cc1`, the “viability” value was 106%.

`CC(C)c1cc(-c2n[nH]c(=O)n2-c2ccc3c(ccn3C)c2)c(O)cc1O`: the Potency was 59 nM (active).

In the case of `COCCOc1nc(-c2ccc(Cl)c(Cl)c2)n(-c2ccc(NC(=O)CCl)cc2)n1`, the “viability” value is 80.1%.

On to `COc1cc2nc(-c3ccc(N4CCN(C)CC4)cc3)nc(NCCN3CCOCC3)c2cc1OC`, for which the Potency was 469 nM (active).

Consider `C[C@@]12O[C@@H](C[C@]1(O)CO)n1c3ccccc3c3c4c(c5c6ccccc6n2c5c31)CNC4=O`, for which the Potency was 46.9 nM (active).

With `COc1ccc(-c2cc(=O)c3c(O)cc(O[C@@H]4O[C@H](CO[C@@H]5O[C@@H](C)[C@H](O)[C@@H](O)[C@@H]5O)[C@@H](O)[C@H](O)[C@@H]4O)cc3o2)cc1O`, the “viability” value was 94.6%.

As to `CNC(=O)c1ccc(Nc2ncc(C(F)(F)F)c(NCc3nccnc3N(C)S(C)(=O)=O)n2)cc1`, the Potency is 1050 nM (active).

Take `CC(C[N+](C)(C)C)OC(N)=O` (stereo not given): the “viability” value was 98.5%.

`NCCS(=O)(=O)O`: the “viability” value was 108%.

As to `CC(C)NCC(O)COc1ccc(CCOCC2CC2)cc1` (stereo not given), the “viability” value was 115%.

Take `OCCn1cc(-c2ccc3c(c2)CCC3=NO)c(-c2ccncc2)n1`: the “viability” value was 85.6%.

Consider `NC(N)=Nc1nc(CSCCC(N)=NS(N)(=O)=O)cs1`, for which the “viability” value was 95%.

Consider `C=CCNc1c(O)cc2c(O)c1C[C@@H](C)C[C@H](OC)[C@@H](O)[C@@H](C)C=C(C)[C@H](OC(N)=O)[C@@H](OC)C=CC=C(C)C(=O)N2`, for which the Potency was 833 nM (active).

Consider `O=C(O)C1CCCN(CCC=C(c2ccccc2)c2ccccc2)C1` (stereo not given), for which the “viability” value is 112%.

With `NC1=N[C@@]2(c3cc(NC(=O)c4ccc(F)cn4)ccc3F)COC[C@@H]2CS1`, the Potency was 11800 nM (active).

Turning to `CCc1nc(C(N)=O)c(Nc2ccc(N3CCC(N4CCN(C)CC4)CC3)c(OC)c2)nc1NC1CCOCC1`, the Potency was 295 nM (active).
